Among all 53,000 compounds or so, about 900 (1.7%) showed an effect of 50% or more. Many of the other results were omitted from the sample, so strong results are more common in it than they were.
tested on: Mycobacterium tuberculosis; assay: Cornell - Phenotypic assay to identify agents that inhibit growth of Mycobacterium tuberculosis; format: functional; parameters: scale not given: direction of the effect not stated beside the values; details: 10 mM as filed; unlikely as a test dose

With `CN(C)CC(=O)N1CCCC1c1ccccn1` (stereo not given) as the molecule, how does the “Percent Effect” value read?
The value was -4.262%.

With `CC(=O)N1CCc2[nH]cnc2C12CCN(C(=O)Cc1cccs1)CC2` as the molecule, how does the “Percent Effect” value read?
Its value is 5.963%.

For `Cc1noc([C@]23COC[C@H]2CN(C(=O)COC2CCCC2)C3)n1`, which “Percent Effect” value is on record?
Its value is 1.713%.

Which “Percent Effect” value does the source give for `Cc1cc(-c2cnc(NC3CCCC3)nc2-c2ccoc2C)on1` here?
Its value is 18.15%.

`Cn1cc(-c2csc(N3CCN(C(=O)OC(C)(C)C)CC3)n2)cn1` was tested. Which “Percent Effect” value did it give?
The value was 78.03%.

For `CC(c1nc(C(C)(C)C)no1)N1CCN(Cc2ccco2)CC1` (stereo not given), which “Percent Effect” value is on record?
The value was 11.7%.

`COc1ccc(SCC2CNc3nc4ccccc4c(=O)n32)cc1` (stereo not given) was tested. Which “Percent Effect” value did it give?
The value was 44.86%.

How did the “Percent Effect” value turn out when `CNc1nc2c(s1)C(c1cccc(F)c1F)CC(=O)N2` (stereo not given) was run?
Its value is -9.045%.

For `CS(=O)(=O)N1CCN(C(=O)c2cc(-c3ccco3)cs2)CC1`, which “Percent Effect” value is on record?
The value was 10.89%.

`CN(Cc1cnccn1)S(=O)(=O)c1ccc(C(F)(F)F)nc1` was tested. Which “Percent Effect” value did it give?
The value was -14.08%.

How did the “Percent Effect” value turn out when `Cc1nc(-c2ccncc2)ncc1C(C)NC(=O)CN1CCOC1=O` (stereo not given) was run?
Its value is -51.46%.

How did the “Percent Effect” value turn out when `Cn1cc(CN(Cc2ccccc2)CC(O)c2cccs2)cn1` (stereo not given) was run?
Its value is 103.2%.

With `COc1cc(CN2CCCC2)ccc1OC12CCCN(CC1)C2` (stereo not given) as the molecule, how does the “Percent Effect” value read?
The value was 6.74%.

Which “Percent Effect” value does the source give for `COCCN1CCN(Cc2nc(-c3ccoc3)no2)CC1` here?
Its value is -27.89%.

`O=C(Nc1ccccc1)c1ccc(NCc2nccs2)nn1` was tested. Which “Percent Effect” value did it give?
Its value is 40.64%.

How did the “Percent Effect” value turn out when `CCn1cc2c(n1)C(COC)CN(Cc1ccccn1)C2` (stereo not given) was run?
Its value is 96.31%.

With `CCc1ccccc1-c1cc(C)nc(N)n1` as the molecule, how does the “Percent Effect” value read?
The value was 13.97%.

How did the “Percent Effect” value turn out when `CCn1cc(CN2C[C@@H]3CCCN3C[C@H]2CCSC)c(C)n1` was run?
The value was -15.91%.

With `Cc1nc(N(C)C)cc(C2(C)CCCNC2)n1` (stereo not given) as the molecule, how does the “Percent Effect” value read?
The value was 54.11%.

With `O=C(CN1CCc2cncnc2C1)Nc1ccc(Cl)cn1` as the molecule, how does the “Percent Effect” value read?
Its value is -14.12%.

For `O=C(Nc1cccs1)N1CC(c2nc(C3CC3)no2)C1`, which “Percent Effect” value is on record?
The value was 107.8%.

For `Cc1cc(CN(C)C2CCCN(Cc3noc(C4CC4)n3)C2)on1` (stereo not given), which “Percent Effect” value is on record?
Its value is 2.145%.

With `Cc1cc(NC(=O)C(c2cccc(F)c2)N2CCOCC2)sn1` (stereo not given) as the molecule, how does the “Percent Effect” value read?
Its value is -15.26%.

For `Cc1oncc1C(=O)N1CCC2(CC1)CC(N1CCOCC1)C2.O=C(O)C(F)(F)F`, which “Percent Effect” value is on record?
The value was 14.16%.

Which “Percent Effect” value does the source give for `Cc1cc(C(=O)CN2CCN(c3nccs3)CC2)c(C)n1C1CC1` here?
The value was 7.889%.

With `Cc1nc(CNc2nc3c(s2)c(C)nn3C)cs1` as the molecule, how does the “Percent Effect” value read?
The value was 88.41%.

With `CSCc1cccc(NC(=O)N2CCC(N3CC=CC3)C2)c1` (stereo not given) as the molecule, how does the “Percent Effect” value read?
The value was -39.08%.

With `COc1ccc2nnc(C(=O)NCC3CCCC3)nc2c1` as the molecule, how does the “Percent Effect” value read?
Its value is 39.03%.

`Cc1cc(CN(C)Cc2csc(-c3ccc(C(C)C)cc3)n2)no1` was tested. Which “Percent Effect” value did it give?
Its value is 47.23%.

With `CN1CCN(c2cc(N3CCCC3CO)ncn2)Cc2ccccc21` (stereo not given) as the molecule, how does the “Percent Effect” value read?
Its value is -16.34%.
